Data taken from PubChem BioAssay AID2158 (National Center for Advancing Translational Sciences (NCATS), 2009).
Results filed as inconclusive are left out. Values without a mark were called inactive. Activity calls are given as the source filed them. Calls follow the shape of the dose curve; as a rule, active = well fitted inhibition curve with a large enough effect; inconclusive = small, poorly fitted or top-dose-only effect; inactive = no such curve, though single readings can be large or run the other way.

Target: Cruzipain (Trypanosoma cruzi) (UniProt P25779)
Sequence (P25779 123-467 limits assumed): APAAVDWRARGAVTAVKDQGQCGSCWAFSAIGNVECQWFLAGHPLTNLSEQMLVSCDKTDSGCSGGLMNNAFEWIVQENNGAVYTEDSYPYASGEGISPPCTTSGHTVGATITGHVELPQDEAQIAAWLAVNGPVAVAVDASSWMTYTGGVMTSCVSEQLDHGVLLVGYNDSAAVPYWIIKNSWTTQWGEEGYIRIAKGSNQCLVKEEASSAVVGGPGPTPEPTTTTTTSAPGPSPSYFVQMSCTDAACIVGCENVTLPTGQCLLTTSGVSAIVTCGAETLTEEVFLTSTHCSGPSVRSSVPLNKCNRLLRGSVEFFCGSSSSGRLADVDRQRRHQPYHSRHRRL
Experiment: Confirmation qHTS Assay for Inhibitors of Cruzain; also: nearly all actives have a fitted effect of over 40% in size;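 as to activity change, negative = inhibition: plate controls were uninhibited enzyme control for no effect and buffer wells lacking enzyme for full effect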
Conditions: purified cruzain, Z-FR-AMC fluorescence, 0.01% Triton
Outline: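 Purified cruzain, 1.5 nM, pre-incubated 15 min at room temperature with compound in 100 mM sodium acetate pH 5.5, 5 mM DTT, 0.01% Triton X-100. Then 2 uM Z-FR-AMC added; AMC fluorescence (ex 360/em 450 nm) increase over 60 s gave reaction progress.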
Potency is read from the fitted curve at half-maximal effect.

| SMILES | Potency | activity change, negative = inhibition [%] |
| --- | --- | --- |
| CCN(CC)c1nc(C#N)nc(N2CCOCC2)n1 | 8.91 µM (active) | – |
| COc1ccc(-c2nc(C#N)c(NCCCN3CCOCC3)o2)cc1 | – | -29.3 |
| COc1cc(NC(=O)C(OC(=O)CNC(=O)c2ccccc2)c2ccccc2)c(OC)cc1Cl (stereo not drawn) | 11.2 µM (active) | – |
| COc1cc(NC(=O)C(OC(=O)CNC(=O)c2ccccc2)c2ccccc2)cc(OC)c1 (stereo not drawn) | 25.1 µM (active) | – |
| CCn1cnc2c(Nc3cc(F)cc(F)c3)nc(C(=O)COc3c(F)c(F)cc(F)c3F)nc21 | – | -8.99 |
| CCc1ccc(-c2nc3c(=O)n(C)c(=O)nc-3n(CC)n2)cc1 | 2.51 µM (active) | – |
| O=C(Cn1cc(CN(Cc2ccccc2)Cc2ccccc2)nn1)Nc1cc(C(F)(F)F)ccc1Cl | – | -13.2 |
| COc1cccc(NC(=O)C(OC(=O)CNC(=O)c2ccccc2)c2ccccc2)c1 (stereo not drawn) | 12.6 µM (active) | – |
| CSc1nc(N(CCO)CCO)c2sc3nc(-c4ccco4)c4c(c3c2n1)CCC4 | 11.2 µM (active) | – |
| COc1ccccc1C(=O)NCC(=O)OCC(=O)c1cccc2ccccc12 | 31.6 µM (active) | – |
| Cc1ccc(C)c(CN2C(=O)c3ccccc3Sc3ccc(C(=O)NCc4ccc5c(c4)OCO5)cc32)c1 | – | -8.53 |
| COc1ccc(C(F)(F)F)cc1NC(=O)C(OC(=O)CNC(=O)c1ccccc1)c1ccccc1 (stereo not drawn) | 14.1 µM (active) | – |
| O=[S+]([O-])(/C=C/c1nc(Nc2cc(F)cc(F)c2)c2ncn(CC(F)F)c2n1)c1ccccc1 | – | -11.8 |
| CCn1nc(-c2ccccc2C)nc2c(=O)n(C)c(=O)nc1-2 | 0.631 µM (active) | – |
| CC(C)(C)c1ccc(-c2nc(SCC(=O)Nc3ccc(Cl)cc3)[nH]c(=O)c2C#N)cc1 | 12.6 µM (active) | – |
| N#Cc1nc(Nc2cccc(Cl)c2)nc(NC2CCCC2)n1 | 0.0794 µM (active) | – |
| O=C(NC(=S)Nc1cccc(Cl)c1N1CCCC1)c1ccc(-c2cccc([N+](=O)[O-])c2)o1 | – | -8.07 |
| Cc1oc(=O)c(NC(=O)c2ccc(Cl)cc2)cc1C(=O)c1ccccc1 | – | -10.8 |
| COc1ccccc1-c1nn2c(-c3cc(-c4ccccc4)n[nH]3)nnc2s1 | – | -18.8 |

| SMILES | Potency | activity change, negative = inhibition [%] |
| --- | --- | --- |
| N#Cc1nc(N2CCCC2)nc(N2CCCC2)n1 | 7.08 µM (active) | – |
| O=C(NCCc1nc2ccccc2n1CCCCOc1ccccc1)C1CCCCC1 | 0.562 µM (active) | – |
| O=C(CNC(=O)C(c1ccccc1)c1ccccc1)OCC(=O)c1cccc2ccccc12 | – | 17.8 |
| CC(C)NC(=O)COC(=O)CNC(=O)C1CCCCC1 | 14.1 µM (active) | – |
| CCCn1c(SCC(=O)N2CC(=O)Nc3ccccc32)nc2ccccc21 | 28.2 µM (active) | – |
| O=C(CNC(=O)C1CCCCC1)OCC(=O)c1ccc([N+](=O)[O-])cc1 | 2.82 µM (active) | – |
| O=C(NCCCc1nc2ccccc2n1CCOc1ccccc1)C1CCCCC1 | – | -11.7 |
| Cc1ccc(C(=O)C(OC(=O)CNC(=O)COc2ccccc2C)c2ccccc2)cc1 (stereo not drawn) | 3.16 µM (active) | – |
| NC(=O)C(OC(=O)CNC(=O)C1CCCCC1)c1ccccc1 (stereo not drawn) | 2.51 µM (active) | – |
| Cc1ccc2cc(CN(Cc3ccco3)Cc3nnnn3Cc3ccco3)c(=O)[nH]c2c1 | – | -10.1 |
| CCCCNC(=O)c1ccc2nc(-c3cccs3)c(-c3cccs3)nc2c1 | – | -3.05 |
| Cc1ccc(OCCCCn2c(CCNC(=O)C3CCCCC3)nc3ccccc32)cc1 | 1.12 µM (active) | – |
| N#Cc1nc(Nc2ccc3ccccc3c2)nc(NC2CCCC2)n1 | 1.26 µM (active) | – |
| O=C(OCN1C(=O)c2ccccc2C1=O)/C(=C\c1ccco1)NC(=O)c1ccccc1 | 1.12 µM (active) | – |
| Cc1ccc2[nH]c(=O)c(CN(Cc3ccco3)Cc3nnnn3Cc3ccccc3)cc2c1 | – | -13.8 |
| O=C(CNC(=O)c1ccc([N+](=O)[O-])cc1)OC(C(=O)Nc1cc(C(F)(F)F)ccc1Cl)c1ccccc1 (stereo not drawn) | 12.6 µM (active) | – |
| Cc1ccc(SCCC(=O)OCC(=O)Nc2ncc(Cl)cc2Cl)cc1 | – | -19.6 |
| CC(C)(C)C(=O)O/N=C1/C(=O)N(c2ccccc2)c2ccccc21 | – | -24.3 |
| O=C(CNC(=O)C1CCCCC1)OCC(=O)c1ccc(F)cc1 | 2.51 µM (active) | – |
